The source of these data is the supplement of paper PMC5662767.

The test relates to Drosophila S2 cl14 SmoIP sensor cells. Put plainly: normalized SmoIP GFP fluorescence (untreated unstimulated = 0%, untreated Hh-stimulated = 100%); higher = more Smo activation sensor fluorescence. To be noted: compound concentration: 2 uM, 24 h.
The mark [1] stands for this setting: stimulation: Hh conditioned medium (+Hh).
The mark [2] stands for this setting: stimulation: mock conditioned medium (-Hh).

Each structure is given as a SMILES string. Counter-ions that a name gives are not always drawn.
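Further: flow cytometry read-out as median GFP intensity of gated cells, compounds added 30 min before Hh-conditioned or mock medium, mock-treated cells serving as unstimulated baseline.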

Consider `CC(C)(C)OC(=O)N[C@H]1CCCCC/C=C\[C@@H]2C[C@@]2(C(=O)NS(=O)(=O)C2CC2)NC(=O)[C@@H]2C[C@@H](OC(=O)N3Cc4cccc(F)c4C3)CN2C1=O` [Danoprevir], for which the “normalized SmoIP GFP fluorescence” value runs as follows: under setting [1], 111%; under setting [2], 13%.

With `C[S+]([O-])c1ccc(-c2nc(-c3ccc(F)cc3)c(-c3ccncc3)[nH]2)cc1` (centres undefined), the “normalized SmoIP GFP fluorescence” value is, setting by setting: under setting [1], 119%; under setting [2], -5.98%.

Take `CC(=O)Oc1cc(C(F)(F)F)ccc1C(=O)O` [triflusal]: the “normalized SmoIP GFP fluorescence” value is, setting by setting: under setting [1], 111%; under setting [2], -4.58%.

With `Cn1cc(CNCC2CCN(c3ncc(C(=O)NO)cn3)CC2)c2ccccc21`, the “normalized SmoIP GFP fluorescence” value was determined as 268% under setting [1] and 60.6% under setting [2].

As to `Cc1cc(Cl)ccc1OCCCC(=O)NO` [Droxinostat], the “normalized SmoIP GFP fluorescence” value runs as follows: under setting [1], 95.2%; under setting [2], -5.76%.

With `Cc1ccc(C(=O)Nc2cccc(C(F)(F)F)c2)cc1Nc1nc(-c2cccnc2)nc2c1cnn2C`, the “normalized SmoIP GFP fluorescence” value was 140% under setting [1] and -9.04% under setting [2].

For `CO[C@H]1C[C@@H]2CC[C@@H](C)[C@@](O)(O2)C(=O)C(=O)N2CCCC[C@H]2C(=O)O[C@H]([C@H](C)C[C@@H]2CC[C@@H](OCCO)[C@H](OC)C2)CC(=O)[C@H](C)/C=C(\C)[C@@H](O)[C@@H](OC)C(=O)[C@H](C)C[C@H](C)/C=C/C=C/C=C/1C` [Everolimus(RAD001)], the “normalized SmoIP GFP fluorescence” value by setting is: under setting [1], 32.9%; under setting [2], -10.1%.

On to `COc1c(C)c(C(=O)c2ccc(N)c(C(=O)O)c2)n2ccccc12`, for which the “normalized SmoIP GFP fluorescence” value is 113% under setting [1] and -1.34% under setting [2].

Regarding `C#CCN[C@@H]1CCc2ccccc21` [rasagiline-mesylate], the “normalized SmoIP GFP fluorescence” value reads like this: under setting [1], 120%; under setting [2], -13.4%.

On to `CNC[C@H](O)c1cccc(O)c1` [Phenylephrine-hydrochloride], for which the “normalized SmoIP GFP fluorescence” value is, setting by setting: under setting [1], 108%; under setting [2], -14.9%.

For the compound `COc1ccc(-n2nc(C(N)=O)c3c2C(=O)N(c2ccc(N4CCCCC4=O)cc2)CC3)cc1`, the “normalized SmoIP GFP fluorescence” value under setting [1] worked out at 102% and the “normalized SmoIP GFP fluorescence” value under setting [2] was -1.56%.

For `CN(C)C/C=C/C(=O)Nc1cc2c(Nc3ccc(F)c(Cl)c3)ncnc2cc1O[C@H]1CCOC1`, the “normalized SmoIP GFP fluorescence” value under setting [1] was found to be 121% and the “normalized SmoIP GFP fluorescence” value under setting [2] stood at 7.92%.

For `Cn1cnc(N)c2ncnc1-2` [3-methyladenine], the “normalized SmoIP GFP fluorescence” value by setting is: under setting [1], 111%; under setting [2], -4.89%.

With `NC(=O)c1cnc(N[C@@H]2CCCC[C@@H]2N)nc1Nc1cccc(-n2nccn2)c1`, the “normalized SmoIP GFP fluorescence” value was 166% under setting [1] and 24.4% under setting [2].

For `N=C(N)NC(=N)NCCc1ccccc1` [Phenformin-hydrochloride], the “normalized SmoIP GFP fluorescence” value is 151% under setting [1] and -9.04% under setting [2].

With `c1ccc2c(c1)CCCC2C1=NCCN1` (centres undefined) [tetrahydrozoline-hcl], the “normalized SmoIP GFP fluorescence” value under setting [1] was determined as 115% and the “normalized SmoIP GFP fluorescence” value under setting [2] was -0.491%.

Take `C[C@H]1[C@H](C)CC[C@]2(C(=O)O)CC[C@]3(C)C(=CC[C@@H]4[C@@]5(C)C[C@@H](O)[C@H](O)[C@@](C)(CO)[C@@H]5CC[C@]43C)[C@H]12` [Asiatic-acid]: the “normalized SmoIP GFP fluorescence” value was 143% under setting [1] and -15.4% under setting [2].

For `Nc1cccc2c1CN(C1CCC(=O)NC1=O)C2=O` (centres undefined) [Lenalidomide], the “normalized SmoIP GFP fluorescence” value is, setting by setting: under setting [1], 115%; under setting [2], 28.7%.

With `O=c1ncccn1[C@@H]1O[C@H](CO)[C@@H](O)[C@H]1O` [zebularine], the “normalized SmoIP GFP fluorescence” value by setting is: under setting [1], 108%; under setting [2], -3.16%.

Regarding `C=CC(=O)Nc1cc2c(Nc3ccc(F)c(Cl)c3)ncnc2cc1OCCCN1CCOCC1` [CI-1033(Canertinib)], the “normalized SmoIP GFP fluorescence” value is, setting by setting: under setting [1], 109%; under setting [2], 13.8%.

Consider `CC(C)N(CCC(=O)c1ccc2ccccc2c1)Cc1ccccc1`, for which the “normalized SmoIP GFP fluorescence” value under setting [1] amounted to 119% and the “normalized SmoIP GFP fluorescence” value under setting [2] was -19%.

For `CC(C)CC(=O)Nc1n[nH]c2c1CN(C(=O)C1CCN(C)CC1)C2(C)C`, the “normalized SmoIP GFP fluorescence” value reads like this: under setting [1], 41.2%; under setting [2], 20.1%.
